# Reference: PubChem BioAssay (NCI)
# The panel holds about 83,000 compounds, 20% with a hit somewhere; the sample as a whole holds those more often.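 For each line, cells grew in 96-well plates with the test compound present at a single concentration for 48 hours.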 A number with no mark means an inactive call. Active and inactive are the calls of the source. How the source made its calls: active means growth percent below 10; inactive means the rest.
# Tests used:
# Assay in all cases: NCI-60 one-dose screen, 48 h (100 = growth as untreated, 0 = no growth, -100 = all killed)
# Details in all cases: 10 µM unless noted
# [1] = test system: HCT-15 colon
# [2] = test system: HT29 colon
# [3] = test system: SNB-75 CNS
# [4] = test system: SNB-19 CNS
# [5] = test system: U251 CNS
# [6] = test system: PC-3 prostate
# [7] = test system: SK-MEL-5 melanoma
# [8] = test system: UACC-62 melanoma
# [9] = test system: LOX IMVI melanoma
# [10] = test system: SK-MEL-28 melanoma
Structure (SMILES),growth [1],growth [2],growth [3],growth [4],growth [5],growth [6],growth [7],growth [8],growth [9],growth [10]
Cc1cc(-c2nc3cc(F)ccc3[se]2)cc(F)c1N,38.2%,62.5%,91.9%,97.2%,98.7%,72.7%,81%,85.7%,90%,121%
CC12CCC3C(CCC4=CC(=O)CCC43CF)C1CCC2=O (stereo not given),106%,116%,90.1%,109%,111%,97.4%,109%,115%,96.6%,117%
CC(=O)O[C@H]1CC[C@H]2[C@@H]3CC=C4c5nc(-c6ccccc6)sc5CC[C@]4(C)[C@H]3CC[C@]12C,9.12% (active),-31.5% (active),91.4%,67.4%,47.5%,72.3%,59.9%,50.7%,29.8%,90.4%
CCC[CH2][Sn]([CH2]CCC)([CH2]CCC)[O]c1ccc(Cl)cc1Cl,-62.5% (active),-52.3% (active),-93.6% (active),-81% (active),-74% (active),-70% (active),-99.8% (active),-88.4% (active),-81.4% (active),-96.9% (active)
COC(=O)N[C@H]1CCc2c(Br)c(OC)c(OC)c(OC)c2-c2ccc(SC)c(=O)cc21,7.69% (active),12%,29.1%,28.2%,21.4%,21.7%,-44.6% (active),38.6%,12.1%,66.9%
COC(=O)[C@@H](C)C[C@H](Cc1ccccc1)NC(=O)c1csc([C@@H](C[C@H](C(C)C)N(C)C(=O)[C@@H](NC(=O)[C@H]2CCCCN2C)C2CC2)OC(C)=O)n1,12.3%,-12.4% (active),32.3%,38%,13.6%,27.2%,-50.1% (active),60%,8.42% (active),60.3%
COC(=O)[C@@H](C)C[C@H](Cc1ccccc1)NC(=O)c1csc([C@@H](C[C@H](C(C)C)N(C)C(=O)C2(NC(=O)[C@H]3CCCCN3C)CCC2)OC(C)=O)n1,17.1%,5.81% (active),28.5%,73.2%,6.93% (active),19.4%,-43.7% (active),40%,12.7%,57%
CN1C(=O)N[C@H]2[C@@H]3NC(=O)c4ccc(Br)n4[C@@H]3C[C@]21O,3.29% (active),-15.6% (active),-70.3% (active),-15.6% (active),-13.8% (active),-11.7% (active),-76.7% (active),-54.2% (active),-42% (active),-34.9% (active)
CCOC(=O)[C@@H](C)C[C@H](Cc1ccccc1)NC(=O)c1csc([C@@H](C[C@H](C(C)C)N(C)C(=O)[C@@H](NC(=O)[C@H]2CCCCN2C)C(C)(C)C)OC(C)=O)n1,7.37% (active),0.339% (active),11.9%,24%,14.7%,21.1%,-46.2% (active),27%,10.1%,51.2%
CCN(CC)CCOC(=O)C(OC(C)C)(c1ccccc1)c1ccccc1,96.4%,79.7%,88.3%,96.2%,101%,83.7%,97.6%,103%,96.7%,99.6%
COc1cccc2c1c(C(=O)C(=O)Nc1cc(C)no1)cn2Cc1ccc(F)cc1,29.5%,24.8%,53.6%,66%,51.7%,62.5%,36.3%,38.7%,56.1%,68.3%
O=C(Nc1ccc(O)cc1)C(Cl)(Cl)Cl,98.7%,105%,98.5%,102%,95%,101%,100%,93.8%,106%,107%
COc1ccc(/C=C\c2cc(OC)c(OC)c(OC)c2)cc1OCC(=O)Nc1nc2ccc(OC(F)(F)F)cc2s1,22.2%,97.5%,7.25% (active),42.7%,26%,34%,27.3%,31.1%,27.1%,34.4%
CC[C@H](C)[C@H](NC(=O)[C@H]1CCCCN1C)C(=O)N(C)[C@H](C[C@@H](O)c1nc(C(=O)N[C@@H](Cc2ccccc2)C[C@H](C)C(=O)O)cs1)C(C)C,96.5%,83.1%,59.7%,65.2%,52.9%,81.2%,63.7%,41.1%,52.2%,82.8%
CCOC(=O)[C@@H](C)C[C@H](Cc1ccccc1)NC(=O)c1csc([C@@H](C[C@H](C(C)C)N(C)C(=O)[C@H](CC)NC(=O)[C@H]2CCCCN2C)OC(C)=O)n1,9.87% (active),4.72% (active),25.4%,19.7%,11.7%,23.8%,-52.9% (active),30.9%,9.39% (active),61.8%
O=C(CCCC1CCCCC1)OCC(Cl)(Cl)Cl,108%,103%,101%,106%,97%,91.4%,107%,98.9%,101%,113%
c1ccc(CSC(c2ccccc2)c2ccccc2)cc1,106%,84.1%,119%,104%,102%,104%,112%,103%,100%,143%
CCCCCCCCC(CO)NCCc1ccccc1 (stereo not given),102%,73.6%,108%,102%,93.3%,73.5%,101%,98.5%,103%,108%
CCCCCC1(CCBr)C(=O)NC(=O)NC1=O,97.7%,107%,99.2%,111%,93.4%,100%,109%,108%,104%,118%
CN1C(=O)C(=Cc2cn(Cc3ccccc3)c3ccccc23)C(=O)N(C)C1=O,93%,89.5%,60.1%,90%,82.8%,84.8%,63.4%,34%,82.6%,99.3%
CC[C@@H]1[C@@H](C)O[C@@](O)([C@@H](C)[C@H](O)[C@H](C)[C@H]2OC(=O)/C=C/C=C/[C@H](C)[C@@H]([C@@H](C)[C@@H](O)[C@H](C)[C@@]3(O)C[C@@H](O[C@H]4C[C@@H](O)[C@H](O)C(C)O4)[C@H](CC)[C@@H](C)O3)OC(=O)/C=C/C=C/[C@@H]2C)C[C@H]1O[C@@H]1C[C@@H](O)[C@H](O)C(C)O1 (stereo not given in full),-84.4% (active),-84% (active),-97.6% (active),-81.6% (active),-92.8% (active),-88.4% (active),-96.2% (active),-73.3% (active),-94% (active),-92.1% (active)
CCOC(=O)C(Cc1ccc(N(CCCl)CCCl)cc1)NC(=O)C(CC(C)C)NC(C)=O (stereo not given),35%,8.7% (active),41.6%,57.6%,25.5%,60.9%,60.8%,13.1%,-15.6% (active),6.21% (active)
COc1ccc(S(=O)(=O)N(Cc2ccc3c(c2)C=CC(C)(C)O3)c2ccccc2)cc1OC,74.9%,72.9%,83.1%,93.7%,89.1%,73.7%,3.42% (active),79.1%,74.2%,67.9%
CCc1ccccc1[C@@H]1C[C@]2(C)CCO[C@@H]2OO1,107%,98.4%,84.7%,93.6%,99.2%,100%,102%,99.9%,99.9%,110%
CC1(C)CN1P(=O)(N1CC1(C)C)N1CC1(C)C (stereo not given),112%,120%,72.7%,105%,98.2%,99.1%,117%,98%,103%,99.5%
O=[N+]([O-])c1c(Br)sc(Br)c1[N+](=O)[O-],-13.9% (active),-58% (active),63.1%,76%,-31% (active),67.5%,51.4%,-1.09% (active),-65.3% (active),57.3%
